From PubChem
Only some compounds are listed: those with a hit (about 4% of all), similar ones and a draw of the others.
NALP1 yeast inh: NALP1 inhibition; 280,000 tested, 0.61% active; inhibition, % at 10 µM; S. cerevisiae NALP1/ASC/caspase-1 growth, X-gal OD620, 72 h; in the data active = inhibition mostly above about 24%, no sharp cut-off; inactive = mostly below about 32%
NALP3 yeast inh: blocks the NALP3 inflammasome reconstituted in yeast; Yeast reconstituted NLRP3/ASC/caspase-1, beta-gal luminescence, 24 h; inhibition, % at 10 µM; 330,000 tested, 0.39% active;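 active = inhibition of 50% or more; inactive = inhibition below 50%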;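 note: plate controls were induced DMSO wells for no effect and uninduced yeast grown without galactose for full effect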
tim10-1 inh: growth inhibitors of tim10-1 mutant yeast | inhibition, % at 20 µM | 330,000 tested, 2.2% active | S. cerevisiae tim10-1 ts strain growth, BacTiter-Glo, 24 h;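 active = inhibition of at least 40%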;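 note: mutant grown at 25 °C; 0% = DMSO wells with yeast and 100% = wells holding no yeast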
TIM10 inh: TIM10 yeast growth inhibition; S. cerevisiae TIM10 strain growth, BacTiter-Glo luminescence, 24 h; inhibition, % at 10 µM; 330,000 tested, 1.4% active;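 active = inhibition of 40% or more at the single tested concentration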;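 note: wild-type TIM10 isogenic control strain grown at permissive 25 °C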
tim23-1 inh: tim23-1 yeast growth inhibition; S. cerevisiae tim23-1 growth, BacTiter-Glo luminescence, 24 h; inhibition, % at 20 µM; 330,000 tested, 1.3% active; AID 463212;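 active = growth inhibition of the mutant yeast at or above 50%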;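 note: temperature-sensitive mutant grown at 25 °C; plate controls were DMSO-treated mutant yeast for no effect and medium wells lacking yeast for full effect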
TIM10 conf: TIM10 yeast growth inhibition, confirmed | inhibition, % at 10 µM | S. cerevisiae tim10 strain growth, BacTiter-Glo luminescence, 24 h | AID 463215 | 4,600 tested, 63% active | shares compounds with TIM10 inh;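 active = inhibition of yeast growth at or above a set limit in either of two replicates at 10 µM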;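 note: this counterscreen used the strain with wild-type TIM10; 0% = yeast with DMSO and 100% = medium wells lacking yeast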
* marks the source's active call; other numbers are inactive results; / = not tested or not shown.

SMILES | NALP1 yeast inh | NALP3 yeast inh | tim10-1 inh | TIM10 inh | tim23-1 inh | TIM10 conf
COc1ccc(CN2CCC(Oc3cc(C(=O)NC4CC4)ccc3OC)CC2)c(O)c1 | 2 | -6 | -10 | 83* | 0 | 0
Cc1ccc(C)c(NS(=O)(=O)c2ccc3c(c2)Cc2cc(S(=O)(=O)Nc4cc(C)ccc4C)ccc2-3)c1 | -18 | / | / | / | / | /
O=C(Nc1ccc(Cl)cc1)N1CCC(c2nc(-c3ccccc3Cl)no2)CC1 | 23 | 24 | 30 | 48* | -6 | 19
COc1ccc(CCNC(=O)CSc2nnc(CNC(=O)c3cc(OC)c(OC)c(OC)c3)o2)cc1OC | -8 | 0 | 27 | 17 | 13 | /
COC(=O)C(C)N(C(=O)c1cccc2ccccc12)c1c(C)cccc1C (stereo not drawn) | 8 | -7 | 27 | 42* | 44 | 31*
CC(=O)Oc1ccc(/C=N/NC(=S)Nc2ccccc2)cc1 | 3 | 21 | 22 | 41* | 48 | 26
CCOC(=O)c1sc(NC(=S)NC(=O)C2CCCC2)cc1C | 13 | 14 | 11 | 20 | 17 | /
CC1(c2ccc(OC(F)F)cc2)NC(=O)N(CC(=O)Nc2cccc(S(N)(=O)=O)c2)C1=O (stereo not drawn) | / | -12 | -5 | -11 | 4 | /
O=C(COC(=O)c1ccc(Cl)c([N+](=O)[O-])c1)NC1CCCC1 | -6 | 21 | -1 | 11 | 4 | /
O=C(CNc1ccc2ccccc2c1)N/N=C/c1ccc(OC(=O)/C=C/c2ccco2)cc1 | 25 | -11 | 29 | 41* | 10 | 36*
CC1CCN(c2ccccc2NC(=S)NC(=O)c2ccco2)CC1 | / | -1 | 34 | 43* | 34 | 40*
O=C1C=C(Nc2ccc(Cl)cc2)CC(c2ccc(Cl)cc2)C1 (stereo not drawn) | 0 | 9 | 26 | 42* | 28 | 22
CCCOc1ccc(N2C(=O)CC(N(CCc3ccc(OC)c(OC)c3)C(=O)c3ccccc3)C2=O)cc1 (stereo not drawn) | 30 | 9 | 9 | 15 | 17 | /
NS(=O)(=O)c1ccc(-c2cccc(/C=C3\SC(=O)NC3=O)c2)cc1 | 8 | -42 | 9 | -7 | -1 | /
O=C(/C=C\c1ccccc1[N+](=O)[O-])Nc1ccccc1 | -7 | 42 | -28 | -11 | 4 | /
CC(NC(=O)c1cccs1)C1CCCO1 (stereo not drawn) | 5 | 8 | -15 | 7 | 2 | /
O=C(Cn1cnc2ccccc21)OCC(=O)N1CCCCC1 | / | 5 | -5 | -4 | -7 | /
CCOC(=O)C1=C(N)Oc2ccc3ccccc3c2C1c1cccnc1 (stereo not drawn) | -5 | -2 | 27 | 46* | 11 | -6
COc1cnc(-c2ccccn2)nc1Sc1c(Cl)cccc1Cl | -4 | 12 | 34 | 50* | 19 | 38*
Cc1ccc([N+](=O)[O-])cc1N=Nc1c(C)[nH]n(C(N)=S)c1=O | 5 | 24 | 30 | 43* | 27 | 34*
CCc1cc(C(=O)Nc2cc(S(=O)(=O)N(CC)CC)ccc2N2CCOCC2)sc1C | / | 28 | 5 | 9 | 32 | /
COc1ccc(CN2CCN(c3ncnc4scc(-c5ccc(F)cc5)c34)CC2)cc1 | 6 | 0 | 35 | 42* | 48 | 45*
Cc1ccc(-n2c(C)cc(/C([O-])=C(/C(=S)Nc3ccc(F)c(Cl)c3)[n+]3ccccc3)c2C)cc1 | 7 | 21 | 10 | 41* | -15 | -17
CC(=O)NC(CC(=O)N(C)Cc1cccc(Cl)c1Cl)c1ccccc1 (stereo not drawn) | 5 | 8 | 13 | -15 | 15 | /
Cc1ccc2c(c1)C(=O)C(=O)N2CCCOc1ccccc1C | 4 | 16 | 10 | 18 | 22 | /
SMILES | NALP1 yeast inh | NALP3 yeast inh | tim10-1 inh | TIM10 inh | tim23-1 inh | TIM10 conf
Cc1ccc([N+](=O)[O-])cc1N=Nc1c(-c2ccc([N+](=O)[O-])cc2)[nH]n(C(N)=S)c1=O | -5 | / | / | / | / | /
COc1ccccc1-c1cc(C(F)(F)F)nc(S(=O)(=O)CCCC(=O)NCc2ccc(F)cc2)n1 | 14 | 8 | 38 | 50* | 9 | 14
C[C@H](CO)N1C[C@H](C)[C@@H](CN(C)C(=O)NC2CCCCC2)Oc2ccc(NS(=O)(=O)c3ccc(F)cc3)cc2C1=O | / | 16 | -9 | 0 | -4 | /
COc1ccccc1CN1CCC(n2nccc2NC(=O)CCc2ccccc2)CC1 | 14 | 8 | 20 | 4 | 9 | /
CCN=C1S/C(=C\c2ccc(Sc3ccc(Cl)cc3)o2)C(=O)N1CC | -1 | 7 | 21 | 4 | -2 | /
Nc1c(C(=O)N2CCCC2)sc2nc(-c3ccccc3)ccc12 | 6 | 26 | 22 | 26 | 29 | /
Cn1c(SCC(=O)N/N=C/c2ccc([N+](=O)[O-])s2)nnc1-c1ccccc1 | 42 | 22 | 28 | 71* | 43 | 82*
COc1ccc(/C=N/NC(=S)NCC2CCCO2)cc1 (stereo not drawn) | / | 22 | 31 | 44* | 33 | 20
CC(=O)OCCCN1C(=O)c2cccc3cc(Br)cc(c23)C1=O | 15 | 49 | -9 | 61* | 22 | 1
Cc1ccnc(NC(=O)c2ccc(S(=O)(=O)N3CCC(C)CC3)cc2)c1 | / | 41 | 38 | 22 | 31 | /
COC(=O)CSc1nc(-c2ccccc2)c2c(c1C#N)CCCC2 | 14 | 7 | 30 | 41* | 23 | 27
Cc1onc(-c2c(Cl)cccc2Cl)c1C(=O)N1CCN(c2ccccc2)CC1 | 3 | 13 | 20 | 42* | 19 | -1
Cc1nc(SCCc2nc3ccccc3[nH]2)c2oc3ccccc3c2n1 | / | 5 | 20 | 15 | 18 | /
CCOC(=O)c1ccc(N2CCOCC2)c(NC(=O)c2ccc3c(c2)OCO3)c1 | -10 | 32 | 25 | -10 | 37 | /
CCn1c(SCC(=O)N2CCOCC2)nnc1C(C)NC(=O)c1ccccc1 (stereo not drawn) | 31 | 17 | 2 | -9 | -3 | /
COc1ccc(Oc2nc(-c3ccccn3)ncc2OC)cc1 | 14 | 22 | 18 | -13 | -24 | /
COc1ccc(Cc2nc(C(=O)Nc3ccc(Cl)cc3)cs2)cc1 | 6 | 12 | 27 | 47* | 24 | 37*
O=C(NC(=S)NNC(=O)c1ccccc1O)c1cccc([N+](=O)[O-])c1 | -10 | 17 | -18 | 42* | 20 | 56*
C#Cc1ccc([C@@H]2C=C(C(=O)N3CCN(Cc4ccc5c(c4)OCO5)CC3)O[C@H](OCCCCO)C2)cc1 | -6 | 13 | 24 | 11 | 18 | /
CCNc1ccc(Br)cc(C(=O)/C=C/c2ccccc2Cl)c1=O | / | 5 | 39 | 45* | 27 | 17
O=C(Nc1cc(Sc2ccccn2)cc([N+](=O)[O-])c1)c1ccc(Cl)cc1 | -2 | -2 | 2 | 2 | 2 | /
CCN(CC)c1ccc(C(=S)NC2CCCCC2)cc1 | -1 | 42 | 32 | 46* | 24 | 28
O=C(c1c(Cl)nc2sccn12)N(C(=O)c1c(Cl)nc2sccn12)c1ccc(Cl)cn1 | 16 | 18 | 27 | 42* | 48 | 22
COc1ccc(-c2nc(C#N)c(NCCc3ccccc3)o2)cc1OC | 3 | 22 | 24 | 46* | 48 | 41*
